The supplement of paper PMC6992640
± gives the standard deviation of the averaged measurements.

Columns and labels:
Experiment in all cases: cell viability (% of vehicle); higher = less cytotoxic
Settings in all cases: 10 µM; 72 h
[1] = tested on: HCI01 (cells of a triple-negative basal-like breast cancer xenograft)
[2] = tested on: HCI03 (cells of an ER-positive luminal breast cancer xenograft)
[3] = tested on: HCI09 (cells of a triple-negative luminal androgen receptor type breast cancer xenograft)
[4] = tested on: HCI11 (cells of an ER-positive luminal breast cancer xenograft)
[5] = tested on: HCI13 (cells of an ER-positive luminal breast cancer xenograft)
[6] = tested on: HCI16 (cells of a triple-negative basal-like breast cancer xenograft)
[7] = tested on: UCD52 (cells of a triple-negative basal-like breast cancer xenograft)
[8] = tested on: WHIM2 (cells of a triple-negative basal-like breast cancer xenograft)
[9] = tested on: WHIM30 (cells of a triple-negative basal-like breast cancer xenograft)
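Further: PDX cells carrying CMV promoter-driven luciferase, viability read as total photon flux per second by IVIS imaging following D-luciferin, vehicle control 0.1% DMSO.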

Compound	cell viability [1]	cell viability [2]	cell viability [3]	cell viability [4]	cell viability [5]	cell viability [6]	cell viability [7]	cell viability [8]	cell viability [9]
CCCS(=O)(=O)Nc1ccc(F)c(C(=O)c2c[nH]c3ncc(-c4ccc(Cl)cc4)cc23)c1F [Vemurafenib (PLX4032, RG7204)]	118 ± 12	195	114 ± 7.1	98.3	106 ± 4.2	102	108 ± 1.8	102.2 ± 0.85	185 ± 5.3
Cc1cc(C=CC#N)cc(C)c1Nc1ccnc(Nc2ccc(C#N)cc2)n1 [Rilpivirine]	122 ± 9.4	111	96.5 ± 4.4	96.3	122 ± 0.84	83.9	85.5 ± 8.7	93.7 ± 11	110 ± 28
c1coc(CNc2ncnc3nc[nH]c23)c1 [Kinetin]	109 ± 4.5	123	103 ± 12	100	120 ± 7.4	86.8	102 ± 20	93.7 ± 4	121 ± 4.5
Nc1nc(=O)c2c(CCc3ccc(C(=O)NC(CCC(=O)O)C(=O)O)cc3)c[nH]c2[nH]1.O.[Na+] (stereo not given) [Pemetrexed disodium hemipenta hydrate]	97.24 ± 0.52	95.8	93.8 ± 24	91.3	90 ± 7.8	69.3	95.4 ± 1.8	90.47 ± 0.25	119 ± 36
CN1CCN(C2=Nc3ccccc3Oc3ccc(Cl)cc32)CC1.O=C(O)CCC(=O)O [Loxapine Succinate]	117 ± 40	88.4	84.5 ± 17	84.4	64.9 ± 5.7	138	108 ± 6.8	104 ± 24	103 ± 6
NC(N)=Nc1nc(CSCCC(N)=NS(N)(=O)=O)cs1 [Famotidine]	120 ± 16	127	103 ± 8.7	98.9	149 ± 20	98.6	78.5 ± 6.2	85.9 ± 6.1	165 ± 4.1
CCC1OC(=O)C(C)C(OC2CC(C)(OC)C(O)C(C)O2)C(C)C(OC2OC(C)CC(N(C)C)C2O)C(C)(O)CC(C)C(=NOCOCCOC)C(C)C(O)C1(C)O (stereo not given) [Roxithromycin]	138 ± 34	147	113 ± 25	101	133 ± 12	154	103 ± 2.8	103 ± 17	188 ± 29
COc1c(C)c2c(c(O)c1CC=C(C)CCC(=O)OCCN1CCOCC1)C(=O)OC2 [Mycophenolate Mofetil]	141 ± 31	106	86.9 ± 23	103	81.8 ± 11	86.2	91.4 ± 22	112 ± 7.2	130 ± 30
C=C1CCC(O)CC1=CC=C1CCCC2(C)C1CCC2C(C)C=CC(C)C(C)C (stereo not given) [Vitamin D2 (Ergocalciferol)]	118 ± 26	101	61.9 ± 14	95.2	58.8 ± 16	77.9	65.5 ± 2.4	40.7 ± 13	89.1 ± 10
COc1cc2nc(N3CCN(C(=O)C4CCCO4)CC3)nc(N)c2cc1OC.Cl.O.O (stereo not given) [Terazosin HCl]	137 ± 8	116	110 ± 19	101	104 ± 2	123	85.8 ± 15	113 ± 5.9	114 ± 12
c1ccc(-c2ccc(C(c3ccccc3)n3ccnc3)cc2)cc1 (stereo not given) [Bifonazole]	93.4 ± 4.3	108	74 ± 1.6	95.3	84.3 ± 22	108	149 ± 50	121 ± 1.4	126 ± 20
O=C(NCCO[N+](=O)[O-])c1cccnc1 [Nicorandil]	81.9 ± 59	135	93.1 ± 9.9	89.3	151 ± 28	113	82.6 ± 8.1	120 ± 9.5	127 ± 5.8
COc1cc(C=CC(=O)CC(=O)C=Cc2ccc(O)c(OC)c2)ccc1O [Curcumin]	94.5 ± 54	135	69.3 ± 40	51	98.4 ± 44	110	127 ± 22	145 ± 53	197 ± 9.6
CC1OC(n2cc(F)c(=O)[nH]c2=O)C(O)C1O (stereo not given) [Doxifluridine]	67.1 ± 35	152	89.8 ± 12	110	104 ± 7.4	148	93 ± 19	102 ± 19	175.4 ± 0.91
CC(N)(Cc1ccc(O)c(O)c1)C(=O)O (stereo not given) [Methyldopa]	95.3 ± 9.9	96.8	95.5 ± 7.2	63.1	126 ± 11	127	91.1 ± 2.8	112 ± 1.3	96.2 ± 3.6
CON=C(C(=O)NC1C(=O)N2C(C(=O)O)=C(CSC(=O)c3ccco3)CSC12)c1csc(N)n1.Cl (stereo not given) [Ceftiofur HCl]	90.2 ± 12	132	95.9 ± 8.5	100	56.9 ± 2.3	103	103 ± 12	104 ± 10	111 ± 14
CN1CCN2c3ncccc3Cc3ccccc3C2C1 (stereo not given) [Mirtazapine]	66.7 ± 36	149	91.4 ± 1.8	103	118 ± 26	114	86.1 ± 2.4	87.6 ± 30	138 ± 17
Cn1c([N+](=O)[O-])cnc1COC(N)=O [Ronidazole]	95.3 ± 20	134	94.5 ± 2.1	88.1	102 ± 13	108	91.2 ± 2.2	90.4 ± 19	102 ± 2.5
COc1ccc2[nH]cc(CCNC(C)=O)c2c1 [Melatonin]	112 ± 10	134	106 ± 2.2	97.8	108 ± 3.3	109	127 ± 5.4	121 ± 26	158 ± 17
Nc1ccc(S(=O)(=O)Nc2ncccn2)cc1 [Sulfadiazine]	131 ± 9.1	126	158 ± 83	103	153 ± 29	101	95.5 ± 16	101 ± 21	118 ± 18

Compound	cell viability [1]	cell viability [2]	cell viability [3]	cell viability [4]	cell viability [5]	cell viability [6]	cell viability [7]	cell viability [8]	cell viability [9]
CCCCNc1cc(C(=O)O)cc(S(N)(=O)=O)c1Oc1ccccc1 [Bumetanide]	109 ± 9.6	95.9	109 ± 8.9	92	89.5 ± 4	108	99 ± 1.3	78.6 ± 14	133 ± 26
NCCCC(O)(P(=O)([O-])O)P(=O)(O)O.O.O.O.[Na+] [Alendronate]	89.6 ± 12	123	85.1 ± 12	69.5	106 ± 5.1	109	94.7 ± 19	104 ± 5.2	97.5 ± 11
COc1cc2nccc(Oc3ccc(NC(=O)C4(C(=O)Nc5ccc(F)cc5)CC4)cc3)c2cc1OC	108 ± 6.6	114	91.5 ± 2	88.9	97.7 ± 13	93.8	88.3 ± 15	90.1 ± 11	116 ± 3.4
CS(=O)(=O)O.OC(CCN1CCCCC1)(c1ccccc1)c1ccccc1 [Pridinol Methanesulfonate]	113 ± 3.7	104	124 ± 47	119	92.6 ± 12	112	86.1 ± 6.1	164 ± 89	129 ± 10
CC(=O)Oc1ccc(C(c2ccc(OC(C)=O)cc2)c2ccccn2)cc1 [Bisacodyl]	53.2 ± 14	130	30.9 ± 6.2	50.3	184 ± 16	70.9	80.9 ± 17	111 ± 43	76.5 ± 1.4
O=C1CN(/N=C/c2ccc(-c3ccc([N+](=O)[O-])cc3)o2)C([O-])=N1.[Na+] [Dantrolene, sodium salt]	98.7 ± 15	174	83.5 ± 7.8	99.1	105 ± 9.9	110	92.4 ± 4.7	104 ± 4	130 ± 7.4
O=C(NCC(O)CO)c1ccncc1Nc1ccc(I)cc1F (stereo not given)	72.8 ± 3.9	72.9	55.3 ± 28	83.1	64.4 ± 5.6	116	70.57 ± 0.44	41.9 ± 8.5	130 ± 14
COC(=O)C1=C(C)NC(C)=C(C(=O)OC)C1c1ccccc1[N+](=O)[O-] [Nifedipine]	82.2 ± 18	130	66.9 ± 6.3	71.2	93.3 ± 14	111	92.25 ± 0.35	92.3 ± 17	110.7 ± 0.67
CC(=O)OCC(=O)NCCCOc1cccc(CN2CCCCC2)c1.Cl [Roxatidine Acetate HCl]	175 ± 22	118	121 ± 11	120	141 ± 22	131	95.5 ± 9.9	106 ± 3.1	128 ± 15
O=C1NC(=O)C(c2ccccc2)(c2ccccc2)N1 [Phenytoin]	106 ± 8.9	151	105.6 ± 0.89	108	113 ± 16	129	99 ± 5.9	118 ± 16	160 ± 25
CCOc1ccc(NC(C)=O)cc1 [Phenacetin]	139 ± 6	136	96.9 ± 17	96.7	102 ± 3.9	122	82 ± 12	98.7 ± 10	94.4 ± 11
Nc1ccc(S(=O)(=O)c2ccc(N)cc2)cc1 [Dapsone]	114 ± 18	146	111 ± 3.1	116	118 ± 22	158	116 ± 4.3	115 ± 8.2	117 ± 10
CCc1cc(C(C)=NOCc2ccc(C3CCCCC3)c(C(F)(F)F)c2)ccc1CN1CC(C(=O)O)C1 [BAF312 (Siponimod)]	97.4 ± 10	124	44.2 ± 29	72.2	75.64 ± 0.57	115	93.7 ± 1.5	93.7 ± 17	111 ± 9.5
Cc1ccc(O)c(C(CCN(C(C)C)C(C)C)c2ccccc2)c1.O=C(O)C(O)C(O)C(=O)O (stereo not given) [Tolterodine tartrate]	113 ± 38	101	96.8 ± 7.1	93.6	97.1 ± 18	133	60.5 ± 8.9	91.5 ± 2.5	92.5 ± 1.7
Cc1cc2c(cc1S(N)(=O)=O)S(=O)(=O)CCC2 [Meticrane]	109 ± 8.8	117	102 ± 6.3	89	103 ± 9.6	110	96.3 ± 10	97 ± 7.5	80.4 ± 2.8
CCCCOc1ccc(OCCCN2CCOCC2)cc1.Cl [Pramoxine HCl]	137.9 ± 0.65	103	92.4 ± 8.4	112	83.5 ± 24	116	79.6 ± 6	166 ± 12	133 ± 23
COc1cc(NS(=O)(=O)c2ccc(N)cc2)nc(OC)n1 [Sulfadimethoxine]	91.8 ± 17	155	103 ± 14	103	116 ± 1.2	118	112 ± 5.2	86.1 ± 9.4	172 ± 27
NS(=O)(=O)c1cc2c(cc1Cl)NC=NS2(=O)=O [Chlorothiazide]	101 ± 4.1	149	102 ± 12	121	134 ± 16	90	93.8 ± 13	89.4 ± 27	124 ± 29
CCN(CC)CCOC(=O)c1ccc(N)cc1 [Procaine]	99.4 ± 4.1	122	105 ± 23	87	96.765 ± 0.018	102	88.1 ± 3.5	97.3 ± 23	95.2 ± 24
Cc1nc2c([nH]1)CCN(C(=O)c1ccc(NC(=O)c3ccccc3-c3ccccc3)cc1)c1ccccc1-2.Cl [Conivaptan HCl]	111 ± 18	83.3	60.4 ± 7.1	85.3	99.5 ± 17	106	71.7 ± 2.5	104 ± 22	141 ± 2
